# An excerpt weighted towards active compounds, which were near 4.7% of everything screened.
# PABP polyA inh: PABP poly(A) RNA binding inhibitors, primary screen, biochemical, fluorescence polarization, uHTS | Polyadenylate-binding protein 1 (Homo sapiens), P11940 | hit rate 1% among 290,000 | inhibition, % at 35 µM | AID 2014, 2009;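 note: calls also rest on retests at 20 µM and on dose response follow-up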
# Target sequence (P11940 whole entry, looked up): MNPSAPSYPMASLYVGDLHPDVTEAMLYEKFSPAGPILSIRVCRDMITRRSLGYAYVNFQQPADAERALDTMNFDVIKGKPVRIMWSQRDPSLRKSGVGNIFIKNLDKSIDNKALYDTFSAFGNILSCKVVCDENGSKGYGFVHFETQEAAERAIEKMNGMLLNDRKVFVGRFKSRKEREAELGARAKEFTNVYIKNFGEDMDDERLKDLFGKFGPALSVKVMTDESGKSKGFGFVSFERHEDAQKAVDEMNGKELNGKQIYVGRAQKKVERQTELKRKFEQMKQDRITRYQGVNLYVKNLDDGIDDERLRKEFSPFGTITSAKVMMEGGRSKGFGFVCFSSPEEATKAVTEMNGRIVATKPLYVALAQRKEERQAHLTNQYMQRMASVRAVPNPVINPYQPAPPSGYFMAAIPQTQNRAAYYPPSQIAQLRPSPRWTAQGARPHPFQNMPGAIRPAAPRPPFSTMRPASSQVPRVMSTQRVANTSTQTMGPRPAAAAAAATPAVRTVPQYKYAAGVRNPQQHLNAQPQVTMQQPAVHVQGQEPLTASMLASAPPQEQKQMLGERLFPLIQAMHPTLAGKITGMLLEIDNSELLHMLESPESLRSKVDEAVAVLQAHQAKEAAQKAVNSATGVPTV
# SUMO HTRF inh: inhibitors of in vitro SUMOylation cascade, primary screen, biochemical, HTRF, uHTS; SUMO-conjugating enzyme UBC9 (Homo sapiens), P63279; HTRF SUMOylation assay, SAE1/SAE2 + UBC9; inhibition, % at 35 µM; hit rate 0.36% among 290,000; AID 2006, 2009; in the data active = inhibition above about 50%, passing the limit was not always enough; inconclusive = no clear call, values can overlap the other calls
# PABP1 MLLE inh: inhibitors of PABP1 MLLE–PAM2 peptide binding, primary screen, biochemical, fluorescence polarization, FITC-PAM2, GST-MLLE | Polyadenylate-binding protein 1 (Homo sapiens), P11940 | inhibition, % at 20 µM | hit rate 0.36% among 360,000; in the data active = inhibition above about 35%, passing the limit was not always enough;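 note: plate controls were DMSO wells with GST-MLLE for no effect and wells lacking GST-MLLE protein for full effect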
# Efflux pump mplx: inhibitors of Candida efflux pumps in yeast, primary screen, S. cerevisiae, Nile Red, multiplex | S. cerevisiae Candida pump triplex | inhibition, % at 10 µM | hit rate 0.44% among 330,000 | AID 485275, 2010;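 active = plate passing quality check with inhibition over a set limit, or well fluorescence over plate mean plus 4 SD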;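 note: Nile Red retained in pooled yeast measured as flow cytometry median fluorescence; 0% = buffer negative control and 100% = Enniatin B positive control; higher means more Nile Red kept so more efflux inhibition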
# eIF4H inh: human eIF4H binding inhibitors, primary screen, translation initiation inhibitor project, biochemical, uHTS, fluorescence polarization; Eukaryotic translation initiation factor 4H (Homo sapiens), Q15056; eIF4H fluorescence polarization binding assay; inhibition, % at 35 µM; hit rate 0.94% among 290,000; AID 2012, 2009;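 note: calls also rest on retests at 20 µM and on dose response follow-up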
# ALR inh: inhibitors of human ALR sulfhydryl oxidase, primary screen, biochemical, H2O2 detection, HRP-luminol luminescence, single point; hit rate 3.8% among 290,000; inhibition, % (test concentration not listed); purified ALR, DTT oxidation; AID 485317, 2010;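 active = mean replicate inhibition above about 79%, with every replicate also reaching it, limit read from the data; inconclusive = only one of the two criteria met; inactive = mean below limit and not every replicate reaching it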
# * marks the source's active call; other numbers are inactive results; ? = inconclusive; nt = not tested or not shown; + = active, no number. Unless noted, the rule behind the calls is not given here.
SMILES,PABP polyA inh,SUMO HTRF inh,PABP1 MLLE inh,Efflux pump mplx,eIF4H inh,ALR inh
c1cncc(CN=C2Nc3ccccc3CS2)c1,-6,3,1,0,-2,98*
C=CCOc1ccc(CNc2ccc3[nH]c(=O)[nH]c3c2)cc1,1,9,-4,0,-6,99*
S=c1nc(-c2ccc(Br)cc2)oc2c1CCCC2,-2,-4,31,0,6,nt
O=C(O)c1ccc(S(=O)(=O)N(Cc2cccs2)CC2CCCO2)cc1 (stereo unspecified),1,12,4,0,1,-7
CC(=O)N/N=C(/C)c1ccc(NC(=O)c2csc(C)c2C)cc1,5,10,7,0,-11,-2
CCOC(=O)c1sc(NNC(=O)c2ccc(C)cc2)nc1C,-5,-9,-88,0,3,nt
COc1cc(/C=C2/C(=O)NN(c3cccc(Cl)c3)C2=O)cc(OC)c1O,?,-12,-150,0,?,91*
CN1C(=O)NC(c2ccc(O)cc2)C2=C1CN(c1ccc(O)cc1)C2=O (stereo unspecified),-8,9,0,0,3,99*
COC(=O)c1ccc(NC(=O)N2CCOCC2)cc1,2,1,-12,0,12,28
Cc1ccc(C)c(-n2c(N)c(C(N)=O)sc2=S)c1,nt,nt,15,0,nt,nt
CCCCCCSc1nc(O)c(C2OC(=O)c3c2ccc(OC)c3OC)c(=O)n1-c1ccccc1 (stereo unspecified),6,11,9,0,6,98*
CN(Cc1ccc(F)cc1)S(=O)(=O)c1nnc(NC(=O)c2ccccc2)s1,-5,14,-24,0,-5,-1
Cc1ccc2c(CN3CCCc4ccccc43)cc(=O)oc2c1C,76*,-3,-25,0,34*,-11
C=CCN1CN(S(=O)(=O)c2cccs2)c2nc3ccccc3nc21,98*,4,-15,0,82*,-20
C[C@@H]1CN([C@@H](C)CO)S(=O)(=O)c2ccc(Br)cc2O[C@H]1CN(C)C(=O)Nc1ccc2c(c1)OCO2,nt,nt,11,nt,nt,nt
COc1ccc(NC(=O)c2ccco2)cc1N,74*,28,-2,0,92*,nt
CC(=O)c1c(C)[nH]c(C(=O)NCCc2ccccc2)c1C,8,18,0,0,4,100*
CC(Sc1ccc2c(c1)OCCO2)C(=O)Nc1ncc(Cl)cc1Cl (stereo unspecified),0,-1,43*,0,3,99*
Cc1ccc(-c2nc(CS(=O)CC(=O)NCCN3CCCC3)c(C)o2)cc1 (stereo unspecified),11,15,-1,0,7,99*
CCOc1ccccc1OCC(=O)Nc1ccc2[nH]c(=O)[nH]c2c1,nt,nt,6,0,nt,nt
O=C(c1ccc2nc(-c3ccco3)c(-c3ccco3)nc2c1)N1CCN(c2ncccn2)CC1,67*,?,24,0,85*,-9
Cc1nn(CC(=O)Nc2cccnc2)c(=O)c2ccccc12,2,7,-4,0,-3,-3
COc1ccc(C(CC(=O)Nc2ccc(C)cn2)N2Cc3ccccc3C2=O)cc1 (stereo unspecified),10,3,-1,0,-11,nt
O=C(c1ccc(Cl)c(S(=O)(=O)N2CCCCCC2)c1)N1CCCC1,4,8,13,1,-5,0
Cc1cccn2cc(-c3ccc(S(=O)(=O)N4CCCCC4)cc3)nc12,-8,36,-16,0,0,nt
SMILES,PABP polyA inh,SUMO HTRF inh,PABP1 MLLE inh,Efflux pump mplx,eIF4H inh,ALR inh
O=C(NNC1=C(C(=O)C(F)(F)F)CCC1)c1cccc(O)c1,-5,7,-20,0,-1,53
CCCOc1ccc(C(=O)NNC(=S)NC(=O)c2cc(-c3ccc(Cl)cc3)nc3ccccc23)cc1,-6,-50,39*,0,12,-2
CCOC(=O)c1sc2nc3c(SCCC#N)cc(C(=O)c4cc(F)ccc4O)cn3c(=O)c2c1C,-10,29,-33,0,27,-2
CCC[n+]1c2ccccc2cc2ccccc21,67*,4,-79,-1,0,41
Nc1ccc(NC(=S)Nc2ccccc2)cc1,5,7,21,0,-10,39
Cc1c(NC(=S)NC(=O)c2ccc(COc3ccccc3)cc2)cccc1C(=O)O,14,20,39*,0,8,-13
Nc1nc(CN2CCN(c3ccccc3)CC2)nc(N2CCCc3ccccc32)n1,-8,23,7,0,-11,98*
COc1cc(/C=N/NC(=O)c2cccc(NC(=O)c3ccccc3C)c2)ccc1O,12,-2,3,0,3,95*
C[C@@H]1C[C@H](Nc2ccccc2)c2ccccc2N1C(=O)c1cccnc1,-1,14,-5,0,-10,27
COc1ccc(NC(=S)NCc2ccc(S(N)(=O)=O)cc2)c(OC)c1,120,2,-4,0,+,-1
OC1(c2ccc(Cl)cc2)CN(c2ccccc2)C2=[N+]1CCS2 (stereo unspecified),-12,8,37,0,-10,nt
O=C1C=CC(=Nc2ccc(F)cc2)O1,nt,nt,40*,nt,nt,nt
CSc1ccc(CN2CCC(C)(Oc3ccccc3F)C2)cc1 (stereo unspecified),nt,nt,-15,nt,nt,nt
COc1ccc(CC(=O)O/N=C(\N)c2cccc([N+](=O)[O-])c2)cc1,121*,22,6,0,?,15
S=C(Nc1ccccc1)NC1CCN(Cc2ccccc2)CC1,5,1,0,0,4,4
O=C(O)Cn1nnc(-c2cccs2)n1,3,13,7,0,-3,-14
c1csc(-c2nc(NCC3CCCO3)c3ccccc3n2)c1 (stereo unspecified),15,20,4,0,5,nt
NNc1nc(Nc2ccccc2)nc(Nc2ccccc2)n1,3,1,1,0,14,-4
CC1CCc2ccccc2N1CC(=O)Nc1cccc(S(=O)(=O)N2CCCC2)c1 (stereo unspecified),nt,nt,6,nt,nt,nt
COc1ccc2cc(C(=O)NCc3ccccc3CN3CCCC3)ccc2c1,nt,nt,-2,0,nt,-6
Oc1[nH]c2ccccc2c1N=Nc1nc2ccccc2s1,20,-4,-75,0,25,88*
CN(C)c1ccc(/C(=N\O)C(F)(F)F)cc1,-5,0,5,0,-3,98*
O=[N+]([O-])c1cccc(CN2CCN(c3ncccn3)CC2)c1,3,15,-7,0,-9,-3
O=C(N/N=C(\CC(=O)c1cccs1)C(F)(F)F)c1cccnc1,3,-28,-10,0,-3,60
CCC(CO)Oc1cc(NCc2ccc(C(F)(F)F)cc2)c2ncn(C(C)C)c2c1 (stereo unspecified),nt,nt,0,0,nt,-7
C/C(=N\Nc1ccc(C(=O)O)cc1)c1ccc(Br)cc1,36,16,14,0,51*,98*

# Screening results from PubChem BioAssay.
